Data: PubChem BioAssay (EPA / NIEHS)
“And” between values parts separate entries of the source, which are not always exact repeats. Equal values may be shown once. Records with an inconclusive call do not appear. The source made the active and inactive calls. The calls were made as follows: active = hit-call score of the fitted dose curve at least 0.9, where 1 is the maximum; inconclusive = response in the unintended direction; inactive = score below 0.9.

What follows are molecules tested against Cytochrome P450 2C19 (Homo sapiens) (UniProt P33261) (assay: NVS_ADME_hCYP2C19: NovaScreen (NVS) CYP450-related Enzyme Activity (ADME) Assay for human CYP2C19 (AID 2283113);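 as to AC50: potency for inhibition seen as loss of fluorescent signal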).
Procedure, shortened: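 Biochemical CYP2C19 inhibition screen: insect-cell recombinant protein plus fluorescent substrate, 1 h, fluorescence intensity. Acetonitrile defined baseline activity. Single 10 uM concentration in duplicate, with concentration-response follow-up for actives.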
With `Cc1cc(C(C)(C)c2ccc(O)c(C)c2)ccc1O` the AC50 was 1.04 µM (active).
With `CCOC(=O)C(SP(=S)(OC)OC)c1ccccc1` (configuration not stated) the AC50 was 5 µM (active).
For `CC1(C)[C@H](C(=O)O[C@H](C#N)c2cccc(Oc3ccccc3)c2)[C@@H]1/C=C(\Cl)C(F)(F)F`, the AC50 was 848 nM (active) and 3.32 µM (active).
For `O=[N+]([O-])c1ccc(Nc2ccccc2)cc1`, the AC50 was 5 µM (active).
For `CCOP(=O)(OCC)OC(=CCl)c1ccc(Cl)cc1Cl`, the AC50 was 1.45 µM (active).
In the case of `CC(C=O)Cc1ccc2c(c1)OCO2` (configuration not stated), the AC50 is reported as 5 µM (active).
`CN(C)C(=S)S` was tested, and the outcome was “inactive”.
In the case of `[Cl][Sn]([c]1ccccc1)([c]1ccccc1)[c]1ccccc1`, the AC50 is reported as 1.25 µM (active).
For `CCOC(=O)CCN(SN(C)C(=O)Oc1cccc2c1OC(C)(C)C2)C(C)C`, the AC50 was 3.01 µM (active).
With `CNC(=O)CSP(=O)(OC)OC` the AC50 was 2.11 µM (active).
With `OC(Cc1ccccc1Cl)(Cn1[nH]cnc1=S)C1(Cl)CC1` (configuration not stated) the AC50 was 0.689 µM (active).

What follows are molecules tested against human AMP-activated Protein Kinase, alpha 1 (AMPKa1), PRKAA1 (gene 5562) (UniProt Q13131) (assay: NVS_ENZ_hAMPKa1: NovaScreen (NVS) Enzymatic Assay for human AMP-activated Protein Kinase, alpha 1 (AMPKa1) (AID 2283130)).
Sequence of human AMP-activated Protein Kinase, alpha 1 (AMPKa1), PRKAA1 (gene 5562) (Q13131 whole entry, looked up): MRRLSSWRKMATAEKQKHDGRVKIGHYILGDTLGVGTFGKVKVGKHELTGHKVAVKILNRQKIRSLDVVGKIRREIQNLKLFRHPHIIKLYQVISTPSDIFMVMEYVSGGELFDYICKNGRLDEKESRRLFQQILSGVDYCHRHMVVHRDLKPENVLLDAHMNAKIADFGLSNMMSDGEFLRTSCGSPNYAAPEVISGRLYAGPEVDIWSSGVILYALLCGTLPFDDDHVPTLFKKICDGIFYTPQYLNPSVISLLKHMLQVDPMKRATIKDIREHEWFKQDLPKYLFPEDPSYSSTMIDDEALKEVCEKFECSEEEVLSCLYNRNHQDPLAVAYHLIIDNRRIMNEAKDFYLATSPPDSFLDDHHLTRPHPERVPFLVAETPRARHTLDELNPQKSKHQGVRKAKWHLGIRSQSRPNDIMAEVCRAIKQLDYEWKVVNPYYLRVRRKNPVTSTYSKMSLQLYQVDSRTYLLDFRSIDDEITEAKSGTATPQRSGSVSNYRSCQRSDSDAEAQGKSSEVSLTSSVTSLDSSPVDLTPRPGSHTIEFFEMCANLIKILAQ
Procedure, shortened: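 Recombinant human AMPKα1 activity was measured cell-free by fluorescent substrate conversion with electrophoretic mobility-shift separation, 1 h after dosing. Duplicate single-point screening was at 25 uM; actives (≥30% inhibition) were retested in concentration-response up to 50 uM.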
With `CCCCCCCCCCCCOS(=O)(=O)O` the outcome was “inactive”.
For `N#Cc1cccnc1`, the outcome was “inactive”.
`CC(C)O.CC(C)O.OCCN(CCO)CCO.OCCN(CCO)CCO.[Ti]` was tested, and the AC50 was 1500 nM (active).
For `O=C(N[C@H]1CN2CCC1CC2)c1ccc2c(c1)OCCO2`, the outcome was “inactive”.
In the case of `CCCCCCCCCCCCc1cccc(S(=O)(=O)O)c1`, the outcome is reported as “inactive”.
In the case of `O=C(O)C1(c2ccc3c(c2)OC[C@H](Cc2ccc(-c4ccccc4)cc2)[C@H]3O)CCCC1`, the outcome is reported as “inactive”.
